# RBX1-CUL1 inh: blocks human RBX1-Cullin-1 di-ubiquitin formation. P62877+Q13616. 140,000 compounds, 0.6% hits. AID 1347404. in vitro K48 di-Ub FRET, acceptor:donor ratio, 45 min. inhibition, % at 10 µM; in the data active = inhibition above about 25%
# Target sequence (P62877 whole entry, looked up): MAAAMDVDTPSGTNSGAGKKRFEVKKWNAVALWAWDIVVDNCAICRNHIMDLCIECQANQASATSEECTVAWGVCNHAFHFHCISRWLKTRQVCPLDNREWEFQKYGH
# Target sequence (Q13616 whole entry, looked up): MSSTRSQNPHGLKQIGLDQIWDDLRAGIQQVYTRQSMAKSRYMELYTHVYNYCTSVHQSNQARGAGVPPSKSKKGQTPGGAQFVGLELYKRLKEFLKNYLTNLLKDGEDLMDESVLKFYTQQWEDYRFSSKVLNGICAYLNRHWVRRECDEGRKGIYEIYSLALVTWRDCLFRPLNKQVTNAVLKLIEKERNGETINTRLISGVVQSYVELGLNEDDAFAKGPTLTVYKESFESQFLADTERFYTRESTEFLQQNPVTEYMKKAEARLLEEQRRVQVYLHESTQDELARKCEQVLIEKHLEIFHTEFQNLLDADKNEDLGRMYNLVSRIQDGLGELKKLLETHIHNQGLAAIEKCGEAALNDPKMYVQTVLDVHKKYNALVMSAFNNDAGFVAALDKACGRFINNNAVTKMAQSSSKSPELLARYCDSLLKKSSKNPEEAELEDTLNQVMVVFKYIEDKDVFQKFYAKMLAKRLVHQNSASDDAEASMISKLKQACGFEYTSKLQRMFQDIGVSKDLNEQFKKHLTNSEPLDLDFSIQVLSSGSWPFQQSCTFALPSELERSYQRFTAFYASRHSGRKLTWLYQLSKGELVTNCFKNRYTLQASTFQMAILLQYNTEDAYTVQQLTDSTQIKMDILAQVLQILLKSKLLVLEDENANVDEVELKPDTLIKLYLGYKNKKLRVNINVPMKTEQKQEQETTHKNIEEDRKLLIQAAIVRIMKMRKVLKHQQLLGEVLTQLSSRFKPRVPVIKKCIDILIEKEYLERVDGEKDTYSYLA
# An asterisk follows results filed as active. Shown is part of a subset that was picked to be rich in hits.
SMILES,RBX1-CUL1 inh
CCOc1ccccc1/C=C1\SC(=S)N(CC(=O)O)C1=O,3.7
O=C(CSc1nc(-c2ccc(F)cc2)nc2c1Cc1ccccc1O2)Nc1cccc(C(=O)O)c1,25.2*
Cc1nnnn1-c1cccc(C(=O)N2CCc3[nH]nc(C(C)C)c3C2)c1,-4.6
Cc1ccc(-c2cc(C(=O)Nc3sc4c(c3C(N)=O)CCC(C(C)(C)C)C4)c3ccccc3n2)o1 (stereo not given),-1.6
COC(=O)C1=CN(CCOc2ccccc2)C=C(C(=O)OC)C1c1ccc(Cl)cc1,-0.9
O=C(N/N=C/c1cccc(Cl)c1Cl)c1ccc(Br)cc1,-0.2
O=C1C2CCCCC2C(=O)N1CCc1c[nH]c2ccc(OCc3ccccc3)cc12 (stereo not given),-5.5
O=C(N/N=C/c1cc(Cl)cc(Cl)c1O)c1sc2ccccc2c1Cl,3.2
CN(Cc1ccc(-c2nc(C3CCNCC3)cc(=O)[nH]2)cc1)Cc1ccn[nH]1,3.9
CCn1ccnc1CNC(=O)c1cc(COc2ccc(OC)c3ccccc23)on1,-4.7
O=C1c2ccccc2NC1C=NCCO (stereo not given),7.7
COC(=O)/C(C#N)=C/c1c(OC)[nH]c2ccccc12,-10.0
Clc1ccc(Cn2c(C3=CSCN3)nc3ccccc32)cc1Cl,1.8
C=CCOc1ccc(/C=C2\C(=O)NN(c3ccc(Cl)cc3)C2=O)cc1OC,-10.4
Cc1ccc(NC(=O)COc2cccc(C3C4=C(CCCC4=O)N=C4CCCC(=O)C43)c2)cc1Cl (stereo not given),2.2
COC(=O)c1csc([N+](=O)[O-])c1SCc1ccccc1,7.4
Nc1ccc(/C=C/c2ccc(Nc3nc(Nc4ccccc4)nc(N4CCOCC4)n3)cc2S(=O)(=O)O)c(S(=O)(=O)O)c1,37.2*
O=C1NC(=S)N(c2ccc(Br)cc2)C(=O)/C1=C/c1cn(CC(=O)N2CCCc3ccccc32)c2ccccc12,-9.9
COc1ccc(N2CCN(C(=O)c3oc4cc(C)c(C)cc4c3C)CC2)cc1,6.7
N#Cc1c(-c2ccccc2)c(-c2ccccc2)n(Cc2ccco2)c1NC(=O)c1cccs1,-2.9
CCOc1cccc2c1Oc1nc(-c3ccccc3)nc(SCC(=O)Nc3ccc(F)cc3)c1C2,-10.0
O=C1S/C(=C\c2ccc(Cl)cc2)C(=O)N1Cc1ccccc1,3.5
N=C1C(=O)c2c(N)cccc2C(=O)C1Br (stereo not given),102.5*
CCc1cccc(CC)c1NC(=O)CSc1nnc(N)s1,6.4
COC(=O)[C@@H]1CCCN1C(=O)Cc1ccc(N2CCC(NCCSc3nccn3C)CC2)cc1,0.2
SMILES,RBX1-CUL1 inh
CCCc1cc(CN(C)Cc2c(C(=O)N3C[C@@H](C)O[C@@H](C)C3)nc3sccn23)[nH]n1,0.7
COC(=O)C1=C(C)C(C)(C)OC1=O,4.6
Brc1nsc(SCSc2nc(Br)ns2)n1,33.3*
CNCc1cc(Br)ccc1OC,2.7
Cc1ccc(N2C(=O)/C(=C\c3ccc(-c4ccc(Br)cc4[N+](=O)[O-])o3)C(=O)N(c3ccccc3)C2=S)cc1C,56.0*
CC(C)C(C)OC1CC(=O)CC2C(=O)c3c(O)ccc(O)c3C(=O)C12 (stereo not given),60.2*
CCOC(=O)C(CC)Sc1nnc2c(n1)[nH]c1ccccc12 (stereo not given),-0.7
O=C(c1ccccc1)c1ccc2c3c(cccc13)C(=O)N(c1cccc3ccccc13)C2=O,4.0
Cc1sc2nc(-c3ccc(-c4ccc(C(=O)O)cc4)o3)[nH]c(=O)c2c1C,-2.1
CCc1ccc(NC(=O)CN2CCN(C3CCCCC3)C(=O)C2=O)cc1,-1.9
CCN=C1CC=C(Br)C=C(C(=O)/C=C/c2ccc(F)cc2)C1=O,26.7*
CCC1CN(Cc2ccc3ncccc3c2)Cc2cc(OC)ccc2O1 (stereo not given),1.2
Cc1cccnc1CC(C)Nc1nc2nonc2nc1NC1CC1 (stereo not given),5.7
Cc1cc(C)nc(NS(=O)(=O)c2ccc(NC(=O)C3CCN(S(=O)(=O)c4cccs4)CC3)cc2)n1,-6.6
O=C1NN(c2ccccc2)C(=O)/C1=C/c1ccccc1OCc1ccc(Cl)c(Cl)c1,16.7
Cc1sc2nc(-c3ccccc3)[nH]c(=O)c2c1C,7.1
CC(=O)c1c(=O)n(O)cc2ccccc12,91.0*
Cc1cccc(C2=NN3C(=N)/C(=C\c4ccc([N+](=O)[O-])o4)C(=O)N=C3S2)c1,106.4*
O=c1/c(=C/c2c[nH]c3ccccc23)sc2n1C(c1ccccc1)C1=C(N=2)c2ccccc2CC1 (stereo not given),0.6
COC(=O)c1cccc(-c2ccc(C=C3C(=O)OC(c4ccccc4)OC3=O)o2)c1 (stereo not given),2.3
CCOC(=O)c1c(C)sc(-c2c(-c3cc(C)ccc3C)[nH]c3c2c(=O)[nH]c(=O)n3C)c1O,49.0*
O=C(O)C(Cc1ccccc1)N1C(=O)/C(=C/c2ccc(Cl)cc2)SC1=S (stereo not given),79.2*
Cc1ccc(S(=O)(=O)N=C2Cc3ccccc3N2C)cc1,27.0*
CCOC(=O)c1c(-c2ccccc2)csc1NC(=O)CSc1cc(C)c2ccccc2n1,-1.1
O=C(NC(=O)c1ccc(C(F)(F)F)cc1)Nc1nc(-c2ccccc2)cc(C(F)(F)F)n1,-2.0
SMILES,RBX1-CUL1 inh
O=C(CC1C(=O)NCCN1CCc1ccccc1)NCCOc1cccnc1 (stereo not given),4.6
Cc1ccc(N2C(=O)/C(=C/c3cccn3-c3ccc(N(C)C)cc3)C(=O)NC2=S)cc1C,34.7*
COc1cc(/C=C2/C(=O)NN(c3ccc(C)c(C)c3)C2=O)ccc1OCC(=O)N1CCOCC1,0.1
CCCCOCn1c(=O)[nH]c(=O)c2ccccc21,6.1
Cc1nc(N(C)C2CCCCC2)ncc1C(C)NC(=O)CCC(N)=O (stereo not given),-4.2
CC(=C1C(=O)c2ccccc2C1=O)N1CCN(CCN=CC2C(=O)CC(c3ccc(C)cc3)CC2=O)CC1 (stereo not given),1.5
CCCNC(=O)c1cc2c(=O)n3cc(C)ccc3nc2n1C,0.1
COc1cc(/C=C2\C(=O)NN(c3ccccc3)C2=O)cc(Br)c1OCCCOc1cccc(C)c1,45.1*
Nc1ccc(/C=C\c2ccc(-n3nc4ccc5c(S(=O)(=O)O)cccc5c4n3)cc2S(=O)(=O)O)c(S(=O)(=O)O)c1,67.8*
CCOC(=O)c1c(-c2ccc(F)cc2)csc1NC(=O)CSc1nc2ccccc2c(=O)n1-c1ccccc1,4.2
Cc1cccc(C)c1OCc1nc2ccccc2c(=O)n1N,-0.8
COc1cc(/C=N/n2cnnc2)ccc1OCc1ccc(C(=O)O)cc1,-3.2
O=C1NC(=S)N(c2cccc(F)c2)C(=O)/C1=C/c1ccc(Sc2ccc(Cl)cc2)o1,0.3
CCOC(=O)c1ccc(N2NC(=O)/C(=C/c3ccc(OC(=O)c4cccs4)c(OC)c3)C2=O)cc1,24.5
CC(=O)NCCC1CCN(c2nc3nonc3nc2N2CCCC2)CC1,3.2
CCCCCC(O)CCC(=O)N=Nc1c(O)[nH]c2ccccc12 (stereo not given),0.6
CC1=NN(c2ccc(C(=O)O)cc2)C(=O)/C1=C/c1cc(C(C)(C)C)c(O)c(C(C)(C)C)c1,12.1
CC(C(=O)O)N1C(=O)/C(=C/c2ccc3c(c2)OCO3)SC1=S (stereo not given),2.8
CC(=O)Nc1nnc(SCC2=Nc3ccc(C)cc3C(=O)C2)s1,-8.3
O=C(O)CCC(=O)N(C1CCCCC1)C1CCCCC1,-3.0
Cc1ccccc1NC(=O)Cc1ccccc1F,0.8
O=C1S/C(=C\c2ccc(Sc3ccccc3)o2)C(=O)N1c1ccc(Cl)cc1,-4.3
O=C(O)c1cc(S(=O)(=O)O)cc(Nc2c3ccccc3nc3ccccc23)c1O,-7.5
COCCn1c(CN2CCc3[nH]ncc3C2)cnc1S(=O)(=O)CC(C)(C)C,8.7
CC(C)(C)c1ccccc1OCC(=O)Nc1ccc(OCc2ccccc2)cc1,8.6
COC(=O)C1C(C)=NC(=S)NC1c1cc(Cl)ccc1OCc1ccccc1 (stereo not given),3.5
CCOC(=O)c1cc(C(=O)Nc2cc(C)ccn2)nn1C,-1.5

# Screening results from PubChem BioAssay.
